This note sets out measurements from PubChem BioAssay (NCATS).

Active and inactive are the calls of the source. The rule behind the calls is not given here.
Potency is the fitted concentration of half-maximal effect.

For the test, the system named is HIV-1 nucleocapsid protein NCp7 (binding to TG oligonucleotide). Put plainly: HIV Nucleocapsid (AID 346).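 Note: potency is for inhibitors that block NC binding and lower polarization.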 Particulars: HIV-1 NC / fluorescein-TGTGTGTG probe, fluorescence polarization. In short, it runs like this:
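NCp7 100 nM + fluorescein TG4xF 10 nM; Hepes pH 7.5/250mM NaCl/1uM ZnCl2/0.004% PEG 20000; 1 hr RT; FP, 45 s exposure; oligo-only wells as negative control.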
A general note: Polarisation of emitted light reports the rotation of a fluorescent probe.
Turning to `CC(C)NC(=O)N1CCC2(CC1)CCN(C(=O)c1ccco1)CC2`, the Potency is > 20 µM (inactive).

Take `Cc1ccccc1-c1nc(NCc2cccs2)c2ccccc2n1`: the Potency is > 20 µM (inactive).

Regarding `COc1ncc2nc(-c3cc(F)cc(F)c3)c(=O)n(CCc3ccccc3)c2n1`, the Potency is > 20 µM (inactive).

For the compound `c1ccc(CNc2nc(-c3ccc4c(c3)OCO4)nc3ccccc23)cc1`, the Potency is > 20 µM (inactive).

As for `O=C(c1ccco1)N1CCC2(CCCN(Cc3ccncc3)C2)CC1`, the Potency is > 20 µM (inactive).

For the compound `FC(F)(F)c1ccccc1-c1cncnc1NCCN1CCOCC1`, the Potency is > 20 µM (inactive).

With `COCC(=O)N1CCC2(CCCN(Cc3ccccc3OC)C2)CC1`, the Potency was > 20 µM (inactive).

As to `Cn1cc(-c2nc3cnc(N4CCNCC4)nc3n(CCc3ccccc3)c2=O)c2ccccc21`, the Potency was > 4 µM (inactive).

`O=C(c1csnn1)N1CCC[C@@]2(CCN(Cc3nccs3)C2)C1`: the Potency is > 20 µM (inactive).

As for `Cc1noc(C)c1-c1ccc2ncnc(Nc3ccc(F)cc3)c2c1`, the Potency is > 20 µM (inactive).

Take `CS(=O)(=O)Nc1cccc(-c2nccc(Nc3ccc(F)cc3)n2)c1`: the Potency is > 20 µM (inactive).

As for `O=C(Nc1cccc(F)c1)N1CC[C@@]2(CCCN(C(=O)c3cnccn3)C2)C1`, the Potency was > 20 µM (inactive).

`O=C(c1csnn1)N1CCC2(CCCN(C(c3ccccc3)c3ccccc3)C2)CC1`: the Potency is > 20 µM (inactive).

As for `COCCn1c(=O)c(-c2ccc(Cl)cc2)nc2cnc(OCc3ccccc3)nc21`, the Potency is > 20 µM (inactive).

As to `CN(C)C(=O)c1ccc(-c2cncnc2N(C)Cc2ccco2)cc1`, the Potency is > 20 µM (inactive).
